Sampled rows, rich in hits. Any-hit rate of the full collection: about 3.1%.
Autofluor counter – counter-screen for toxin protease inhibitors: compound fluorescence | AID 624483 | hit rate 3.1% among 360,000 | compound autofluorescence counterscreen, microsphere flow cytometry; hits give high values | fluorescence intensity (test concentration not listed); in the data active = fluorescence intensity above about 16000; inconclusive = no clear call, values can overlap the other calls
Anthrax LF prot – inhibitors of Bacillus anthracis lethal factor protease; multiplex microsphere protease cleavage assay, LF; hit rate 0.12% among 360,000; inhibition, % at 10 µM; P15917; also: plate controls were buffer without enzyme for full effect and enzyme alone for no effect
BoNT F protease – blocks Botulinum neurotoxin F light chain protease | Multiplex microsphere protease cleavage assay, flow cytometry | hit rate 0.22% among 360,000 | inhibition, % at 10 µM; in the data active = inhibition above about 35%, passing the limit was not always enough; inconclusive = no clear call, values can overlap the other calls; also: plate controls were buffer without enzyme for full effect and enzyme alone for no effect
BoNT A protease – inhibitors of Botulinum neurotoxin A light chain protease | hit rate 0.17% among 360,000 | multiplex microsphere protease substrate cleavage, flow cytometry | inhibition, % at 10 µM | AID 588499; also: plate controls were buffer without enzyme for full effect and enzyme alone for no effect
PriA SSB inh – blocks PriA binding to SSB C-terminal tail; AlphaScreen SSBct-PriA binding, biotinylated peptide; inhibition, % at 33 µM; hit rate 0.6% among 430,000; AID 1272365; in the data active = inhibition mostly above about 37%, no sharp cut-off; inactive = mostly below about 20%;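 also: plate controls were negative control peptide for no effect and reference peptide for full effect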
Starred values were filed as active, the others as inactive; ? = inconclusive; / = no result given. Rule as the data show it, unless noted: active = inhibition above about 30%; inconclusive = no clear call, values can overlap the other calls; inactive = below that.

SMILES	Autofluor counter	Anthrax LF prot	BoNT F protease	BoNT A protease	PriA SSB inh
CCS(=O)(=O)N1CCc2ccc(NC(=O)c3ccccc3C(F)(F)F)cc2C1	/	/	/	/	18.0
Cc1ccc(Cl)cc1S(=O)(=O)NCCCCN1CCOC(c2ccccc2)C1 (stereo unspecified)	/	/	/	/	-19.0
Cn1nc(CCC(=O)Nc2ccccn2)ccc1=O	/	/	/	/	10.0
S=C(Nc1ccc2nccnc2c1)N1CCCCCC1	/	/	/	/	21.6
CCOc1ccc(NC(=O)c2ccco2)cc1	24897*	0.6	-5.3	?	-9.0
COCC(C)(O)CNC(=O)c1cc(-c2ccccc2)on1 (stereo unspecified)	/	/	/	/	-18.0
O=C(NCC12CC3CC(CC(C3)C1)C2)c1nc2ncccn2n1	19103*	-7.9	-0.2	1.7	-6.3
Cc1ccccc1NC(=O)c1ccc(Nc2c([N+](=O)[O-])cc([N+](=O)[O-])c3ccccc23)cc1	2471	-3.3	-6.5	-1.3	47.9*
CN(Cc1ccc(C(C)(C)C)cc1)C(=O)C1CCN(C(=O)Nc2ccccc2)CC1	?	-4.0	-4.2	-2.1	9.3
Cn1c(SCC(=O)N2CCN(c3ccccc3)CC2)nnc1-c1cc2ccccc2o1	16756*	-9.8	-1.9	-2.6	-23.8
O=C(Cc1nc(-c2cnccn2)no1)NNC(=O)Nc1ccccc1	4072	35.3*	?	?	5.9
CC1CCCC(=NNc2ccc([N+](=O)[O-])cc2[N+](=O)[O-])C1 (stereo unspecified)	/	/	/	/	57.8*
COc1ccc(C(=O)N2CCN(c3ccccc3F)CC2)cc1OC	/	/	/	/	-1.0
CCC(=NNC(=O)CSCc1ccccc1Cl)c1ccc2c(c1)OCCO2	/	/	/	/	-9.2
O=C1CC(SCc2nc3ccccc3[nH]2)C(=O)N1c1ccc(Cl)cc1 (stereo unspecified)	4982	-2.2	-32.5	-1.0	-14.0
CC(C)(C)NC(=O)C(=O)Nc1nc(-c2ccccn2)cs1	/	/	/	/	101.3*
CC(C)(C)Cc1nc(-c2ccc(Cl)cc2)no1	21458*	0.7	-8.8	-5.4	-9.4
Cc1ccc(N2C(=O)N(CC(=O)NCc3ccc(Cl)cc3)C(=O)C2C)cc1 (stereo unspecified)	5067	-0.3	-27.3	-1.1	-14.1
Cc1ccc(S(=O)(=O)N2CCCC2C(=O)Nc2nc3ccccc3s2)cc1 (stereo unspecified)	20751*	-4.8	-2.8	-0.5	5.1
O=C(Nc1cccc(Cl)c1)c1csc(-c2ccccc2)n1	11878	5.0	-12.1	-3.1	-32.8
Cc1c(C)c2cc(Cl)c(OCC(=O)N3C[C@H]4C[C@H](C3)c3cccc(=O)n3C4)cc2oc1=O	/	/	/	/	-13.6
CC(C)CNS(=O)(=O)c1ccc(S(=O)(=O)N2CCCN(Cc3ccccc3)C2)cc1	21949*	-0.1	-6.4	-4.8	-1.5
O=C(c1ccccc1C(F)(F)F)N1CCSC(c2ccco2)CC1 (stereo unspecified)	/	/	/	/	3.0
Cc1ccc(CNCC(O)(c2ccccc2)c2ccc(F)cc2)cc1 (stereo unspecified)	10625	-10.3	-18.5	-1.9	-12.8
Cc1n[nH]c(C)c1CCC(=O)Nc1cc(C(F)(F)F)ccc1Cl	/	/	/	/	-4.0
SMILES	Autofluor counter	Anthrax LF prot	BoNT F protease	BoNT A protease	PriA SSB inh
CC12CC3(C)CC(C)(C1)CC(C(=O)Nc1nn[nH]n1)(C2)C3	8014	-0.1	1.0	0.4	3.8
CC(Cc1ccoc1)NC(=O)c1nc2ccccc2s1 (stereo unspecified)	/	/	/	/	-10.0
CCn1c(=O)c(C(=O)CN2c3ccccc3CC2C)c(N)n(Cc2ccccc2)c1=O (stereo unspecified)	2243	-1.6	-25.0	18.6	39.5*
COc1ccc(OC)c2sc(N(CCCN3CCOCC3)C(=O)c3ccccc3SC)nc12	/	/	/	/	28.0*
CCOC(=O)C(C)Sc1ncc(OC)c(Sc2ccc(Cl)cc2)n1 (stereo unspecified)	24632*	-2.3	-10.0	-5.6	-57.5
CCCCn1c(SCC(=O)OCC)nc2c1c(=O)[nH]c(=O)n2C	5531	-8.9	0.0	-0.6	-0.3
COc1ccc(S(=O)(=O)NCC(=O)N2CCOC(c3ccccc3)C2)cc1Cl (stereo unspecified)	/	/	/	/	-34.0
CCSc1nc(C2CC2)cc(-c2ccc(OC)cc2)c1C#N	/	/	/	/	-20.0
N#Cc1c(N)sc2c1CCN(CCc1ccccc1)C2	5685	0.6	-141.1	64.8*	-3.2
Cc1nc(N2CCC(C(N)=O)CC2)c2nnn(Cc3ccccc3)c2n1	21409*	3.9	-1.6	-2.5	-5.9
CCCCC1CCC(C(=O)Nc2ccccc2)CC1 (stereo unspecified)	16463*	-2.5	-1.4	?	-4.1
CCS(=O)(=O)Nc1cccc(C2=NN(S(=O)(=O)c3ccc(C)cc3)C(c3cccs3)C2)c1 (stereo unspecified)	7629	-2.0	-4.4	1.1	6.2
COC(=O)c1cc(C(=O)OC)n(Cc2ccc(Br)cc2)n1	21618*	-2.3	-4.9	?	-5.9
Cc1cc2cc(CNC(=S)Nc3ccc(OC(F)F)cc3)ccc2n1C	1428	-110.8	-125.8	66.1*	21.5
CCCCCn1c(NC(=O)c2ccco2)c(C(=O)OCC)c2nc3ccccc3nc21	2156	3.3	5.5	10.5	7.4
CCN(CC)c1nc2ccccc2nc1-n1nc(C)cc1C	24280*	-1.8	0.2	?	-58.1

Screening results from PubChem.
